Some test systems named below: SR leukemia; RPMI-8226 leukemia; OVCAR-8 ovarian; OVCAR-5 ovarian; OVCAR-4 ovarian; SK-OV-3 ovarian; IGROV1 ovarian; OVCAR-3 ovarian; HS 578T breast; NCI/ADR-RES ovarian.
Holding throughout (assay): NCI-60 one-dose screen, 48 h (100 = growth as untreated, 0 = no growth, -100 = all killed)
Common to all, as to conditions: 10 µM unless noted

About 83,000 compounds went through this panel and 20% of them were active in at least one assay; those are over-represented in the sample as a whole.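 Cells were grown in 96-well plates and exposed to the test compound at a single concentration for 48 hours; results are reported as percent growth, with values below 10 considered active.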 A number with no mark means an inactive call. The source made the active and inactive calls.

Take `OCCc1ccc(Cl)cc1`: the growth in the experiment with SR leukemia was 94.6%; with RPMI-8226 leukemia, 101%; in the experiment with OVCAR-8 ovarian, 98.7%; in the experiment with OVCAR-5 ovarian, 97.8%; with OVCAR-4 ovarian, 103%; with SK-OV-3 ovarian it was 100%. The growth in the experiment with IGROV1 ovarian is 104%; in the experiment with OVCAR-3 ovarian, 105%; in the experiment with HS 578T breast, 95%; in the experiment with NCI/ADR-RES ovarian it was 107%.
`COC1OC(COC(C)=O)C(OC(C)=O)C(OC(C)=O)C1OC(C)=O` (stereo not given): the growth in the experiment on SR leukemia is 95.5%; in the experiment on RPMI-8226 leukemia, 96.4%; in the experiment with OVCAR-8 ovarian, 97.9%; in the experiment on OVCAR-5 ovarian, 93%; with OVCAR-4 ovarian, 86.5%; in the experiment on SK-OV-3 ovarian, 101%. Further, the growth was 118% with IGROV1 ovarian, 96% in the experiment on OVCAR-3 ovarian, 101% in the experiment on HS 578T breast and 95.2% in the experiment on NCI/ADR-RES ovarian.
Take `O=C(O)c1ccc([N+](=O)[O-])cc1S(=O)(=O)O`: the growth in the experiment on SR leukemia was 110%; in the experiment on RPMI-8226 leukemia, 99.5%; in the experiment on OVCAR-8 ovarian it was 99.5%; in the experiment on OVCAR-5 ovarian, 106%; in the experiment with OVCAR-4 ovarian, 116%; with SK-OV-3 ovarian it was 103%. For the same compound, the growth with IGROV1 ovarian was 108%; in the experiment on OVCAR-3 ovarian it was 99.4%; in the experiment on HS 578T breast, 100%; in the experiment on NCI/ADR-RES ovarian it was 104%.
Regarding `CC(O)C(F)(F)C(F)(F)C(F)(F)F` (stereo not given), the growth with SR leukemia is 97.6%; in the experiment on RPMI-8226 leukemia it was 128%; with OVCAR-8 ovarian, 110%; with OVCAR-5 ovarian, 98.7%; in the experiment on OVCAR-4 ovarian, 103%; in the experiment with SK-OV-3 ovarian it was 118%. Also, the growth with IGROV1 ovarian is 114%; with OVCAR-3 ovarian, 121%; with HS 578T breast, 105%; with NCI/ADR-RES ovarian, 110%.
Consider `CCN(C(C)=O)c1ccc([N+](=O)[O-])cc1`, for which the growth with SR leukemia is 97%; in the experiment on RPMI-8226 leukemia it was 93.9%; in the experiment on OVCAR-8 ovarian, 99.2%; in the experiment with OVCAR-5 ovarian it was 111%; in the experiment on OVCAR-4 ovarian, 113%; in the experiment on SK-OV-3 ovarian it was 109%. In addition, the growth was 107% with IGROV1 ovarian, 107% in the experiment with OVCAR-3 ovarian, 99.8% in the experiment with HS 578T breast and 102% in the experiment with NCI/ADR-RES ovarian.
Take `CN(C)CCOC(=O)Nc1ccc(Cc2ccc(NC(=O)OCCN(C)C)cc2)cc1`: the growth in the experiment with SR leukemia was -39.4% [100 µM] (active); in the experiment with RPMI-8226 leukemia, 16.8% [100 µM]; in the experiment on OVCAR-8 ovarian, 98.2% [100 µM]; in the experiment with OVCAR-5 ovarian it was 85.1% [100 µM]; in the experiment on OVCAR-4 ovarian, 94.6% [100 µM]; in the experiment with SK-OV-3 ovarian, 137% [100 µM]. Also, the growth in the experiment on IGROV1 ovarian was 83.2% [100 µM]; in the experiment with OVCAR-3 ovarian, 90.4% [100 µM]; in the experiment on HS 578T breast, 73.1% [100 µM]; with NCI/ADR-RES ovarian, 98.5% [100 µM].
As for `Cc1ccc(Cc2ccc(C)cc2)cc1`, the growth was 102% with SR leukemia; 106% in the experiment with RPMI-8226 leukemia; 102% in the experiment on OVCAR-8 ovarian; 99.1% in the experiment on OVCAR-5 ovarian; 109% with OVCAR-4 ovarian; 97.2% in the experiment with SK-OV-3 ovarian. The growth in the experiment on IGROV1 ovarian is 103%; in the experiment on OVCAR-3 ovarian it was 116%; in the experiment with HS 578T breast, 105%; in the experiment on NCI/ADR-RES ovarian it was 108%.
In the case of `CCC12OC(COc3ccccc3)CN1CCN2c1ccccc1` (stereo not given), the growth is 96.9% [100 µM] with SR leukemia; 94.4% [100 µM] in the experiment with RPMI-8226 leukemia; 96.5% [100 µM] in the experiment on OVCAR-8 ovarian; 98% [100 µM] with OVCAR-5 ovarian; 95.5% [100 µM] with OVCAR-4 ovarian; 106% [100 µM] with SK-OV-3 ovarian. The growth in the experiment with IGROV1 ovarian was 93.4% [100 µM]; in the experiment on OVCAR-3 ovarian it was 110% [100 µM]; in the experiment with HS 578T breast, 99.1% [100 µM]; in the experiment with NCI/ADR-RES ovarian, 100% [100 µM].
For `OCCNc1ccccc1`, the growth in the experiment with SR leukemia was 93.2%; in the experiment with RPMI-8226 leukemia, 105%; in the experiment with OVCAR-8 ovarian, 102%; in the experiment with OVCAR-5 ovarian, 107%; in the experiment with OVCAR-4 ovarian it was 101%; in the experiment on SK-OV-3 ovarian, 105%. Besides, the growth was 110% in the experiment with IGROV1 ovarian, 105% in the experiment on OVCAR-3 ovarian, 101% with HS 578T breast and 100% in the experiment with NCI/ADR-RES ovarian.
As for `Clc1ccc(-c2noc(/C=C\c3ccccc3)n2)cc1`, the growth with SR leukemia was 97.8%; in the experiment with RPMI-8226 leukemia it was 110%; in the experiment with OVCAR-8 ovarian, 98.7%; in the experiment on OVCAR-5 ovarian, 99.6%; with OVCAR-4 ovarian, 102%; with SK-OV-3 ovarian, 95.1%. Besides, the growth was 96.3% with IGROV1 ovarian, 102% with OVCAR-3 ovarian, 119% in the experiment with HS 578T breast and 108% with NCI/ADR-RES ovarian.
In the case of `CCCC(=O)c1cccs1`, the growth is 95.8% in the experiment with SR leukemia; 105% in the experiment on RPMI-8226 leukemia; 107% in the experiment on OVCAR-8 ovarian; 100% in the experiment with OVCAR-5 ovarian; 103% with OVCAR-4 ovarian; 103% in the experiment on SK-OV-3 ovarian. The growth with IGROV1 ovarian was 110%; in the experiment on OVCAR-3 ovarian, 107%; with HS 578T breast it was 95.2%; with NCI/ADR-RES ovarian it was 101%.
Consider `CCOc1ccc(C(=O)NCC(C)C)cc1`, for which the growth is 102% in the experiment with SR leukemia; 105% with RPMI-8226 leukemia; 105% in the experiment on OVCAR-8 ovarian; 105% in the experiment on OVCAR-5 ovarian; 97.2% in the experiment on OVCAR-4 ovarian; 99.7% in the experiment with SK-OV-3 ovarian. Besides, the growth in the experiment on IGROV1 ovarian was 110%; in the experiment with OVCAR-3 ovarian, 109%; in the experiment with HS 578T breast, 107%; with NCI/ADR-RES ovarian, 111%.
Turning to `NC(=O)N1CCOCC1`, the growth in the experiment on SR leukemia was 89.8%; with RPMI-8226 leukemia, 94.8%; with OVCAR-8 ovarian, 103%; in the experiment with OVCAR-5 ovarian, 108%; in the experiment with OVCAR-4 ovarian, 103%; in the experiment with SK-OV-3 ovarian, 103%. Also, the growth with IGROV1 ovarian was 113%; in the experiment with OVCAR-3 ovarian, 103%; in the experiment with HS 578T breast, 113%; in the experiment on NCI/ADR-RES ovarian, 113%.
As for `C=C1C(=O)C2CCC1C2` (stereo not given), the growth in the experiment with SR leukemia is 96.7%; in the experiment on RPMI-8226 leukemia, 106%; with OVCAR-8 ovarian, 109%; in the experiment on OVCAR-5 ovarian, 101%; with OVCAR-4 ovarian, 111%; in the experiment with SK-OV-3 ovarian, 105%. Further, the growth with IGROV1 ovarian was 111%; with OVCAR-3 ovarian it was 95.2%; in the experiment with HS 578T breast, 73.7%; in the experiment on NCI/ADR-RES ovarian, 105%.
For `CC(=O)C1C(=O)C(=O)N(c2cccc([N+](=O)[O-])c2)C1=O` (stereo not given), the growth in the experiment on SR leukemia is 95.6%; with RPMI-8226 leukemia it was 107%; in the experiment on OVCAR-8 ovarian, 106%; in the experiment on OVCAR-5 ovarian, 113%; with OVCAR-4 ovarian it was 103%; with SK-OV-3 ovarian, 102%. Besides, the growth was 109% in the experiment on IGROV1 ovarian, 117% with OVCAR-3 ovarian, 93.8% in the experiment with HS 578T breast and 113% with NCI/ADR-RES ovarian.

The values are drawn from PubChem BioAssay (NCI).
